# Out of some 1,000 compounds screened, about 710 (71%) were called active. Inconclusive results (about 7%) are left out.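 How the source made its calls: active means inhibition of receptor movement into the nucleus at or above a set limit in both runs, with normal cell brightness and cell count; inconclusive means limit reached in only one run, brightness and count normal; inactive means the rest.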 The set was probably picked from earlier hits. These entries were drawn from the full list.
# Assay: blockers of dexamethasone-driven GR-EGFP nuclear import – imaging, high-content imaging, GR-EGFP cells, confirmation (AID 463116);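 on inhibition: dexamethasone at 1 µM final in well for 30 min; nuclear minus cytoplasmic GR-EGFP mean intensity difference in channel 2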
# Details: 3617.4 GR-EGFP nuclear translocation imaging, dexamethasone-induced, at 20 µM; inhibition: stronger effect = higher value; z-score: measured here: cell count per field
SMILES,inhibition,z-score
COc1cccc(N2C(=O)NC(=O)/C(=C\c3ccc([N+](=O)[O-])s3)C2=O)c1,81.3% (active),0.0253
O=C1NC(=O)N(c2ccccc2)C(=O)/C1=C/c1ccc([N+](=O)[O-])s1,81.8% (active),0.0604
